# Assay results as given in the supplement of paper PMC6658780.
# Counter-ions that a name gives are not always drawn. ± gives the standard deviation of the averaged measurements.
# Key:
# [1] = tested on: Klebsiella pneumoniae KPC-119; test: percent growth inhibition of drug alone vs DMSO control; higher = more growth inhibition; conditions: antibiotic (0.125x MIC): none (0.1% DMSO)
# [2] = tested on: Klebsiella pneumoniae NCTC-13439; test: as above; conditions: antibiotic (0.125x MIC): none (0.1% DMSO)
# [3] = tested on: Klebsiella pneumoniae KPC-119; test: percent growth inhibition of drug + antibiotic vs DMSO control; higher = more growth inhibition
# [4] = tested on: Klebsiella pneumoniae NCTC-13439; test: as above
# [5] = tested on: Escherichia coli ATCC BAA-2469; test: as above
# Procedure: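 Prestwick drugs tested at 20 uM and 7 uM with an antibiotic at 0.125x MIC (16 mg/L when MIC >128 mg/L) against E. coli ATCC BAA-2469 (NDM-1) in CAMHB, 384-well plates, duplicate runs. Percent growth inhibition was computed from OD600 (24 h minus 0 h) relative to DMSO wells. Drug + DMSO-only wells are also given. […]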
# [6] = antibiotic (0.125x MIC): colistin, 7 µM
# [7] = antibiotic (0.125x MIC): colistin, 20 µM
# [8] = antibiotic (0.125x MIC): gentamicin, 7 µM
# [9] = antibiotic (0.125x MIC): gentamicin, 20 µM
# [10] = antibiotic (0.125x MIC): ciprofloxacin, 7 µM
# [11] = antibiotic (0.125x MIC): ciprofloxacin, 20 µM
# [12] = antibiotic (0.125x MIC): tigecycline, 7 µM
compound,measurement,setting,value
CC(=O)OC[C@H]1O[C@@H]([S-])[C@H](OC(C)=O)[C@@H](OC(C)=O)[C@@H]1OC(C)=O.CCP(CC)CC.[Au+] [Auranofin],percent growth inhibition of drug alone,[1]; 7 µM,10 ± 0.89%
same,percent growth inhibition of drug alone,[1]; 20 µM,50.22 ± 0.3%
same,percent growth inhibition of drug alone,[2]; 7 µM,9.98 ± 8.3%
same,percent growth inhibition of drug alone,[2]; 20 µM,22.6 ± 13%
same,percent growth inhibition,[3]; [6],101 ± 3.5%
same,percent growth inhibition,[3]; [7],96.14 ± 0.42%
same,percent growth inhibition,[3]; [8],33.2 ± 9.4%
same,percent growth inhibition,[3]; [9],99.78 ± 0.2%
same,percent growth inhibition,"[3]; antibiotic (0.125x MIC): meropenem, 7 µM",98.3 ± 1.4%
same,percent growth inhibition,"[3]; antibiotic (0.125x MIC): meropenem, 20 µM",99.5 ± 0.13%
same,percent growth inhibition,[4]; [10],10.8 ± 5.5%
O=C1OCCN1/N=C/c1ccc([N+](=O)[O-])o1 [Furazolidone],percent growth inhibition of drug alone,[1]; 7 µM,18.3 ± 1.2%
same,percent growth inhibition of drug alone,[1]; 20 µM,39.8 ± 1.6%
same,percent growth inhibition of drug alone,[2]; 7 µM,17.5 ± 3%
same,percent growth inhibition of drug alone,[2]; 20 µM,49.8 ± 1.5%
same,percent growth inhibition,[3]; [6],96.1 ± 7%
same,percent growth inhibition,[3]; [7],99.62 ± 0.88%
same,percent growth inhibition,[3]; [8],17.8 ± 1.7%
same,percent growth inhibition,[3]; [9],99.78 ± 0.13%
same,percent growth inhibition,[4]; [10],17 ± 1.2%
same,percent growth inhibition,[4]; [11],99.97 ± 0.19%
same,percent growth inhibition,[4]; [12],26.3 ± 2.4%
CCOC(=O)c1ccc(OC(=O)CCCCCNC(=N)N)cc1 [Gabexate mesilate],percent growth inhibition,[5]; [8],4.82 ± 3.7%
Nc1nnc(-c2cccc(Cl)c2Cl)c(N)n1 [Lamotrigine],percent growth inhibition,[5]; [8],7.06 ± 4.8%
CO/N=C(\C(=O)N[C@@H]1C(=O)N2C(C(=O)O)=C(COC(C)=O)CS[C@H]12)c1csc(N)n1 [Cefotaxime sodium salt],percent growth inhibition of drug alone,[1]; 7 µM,4.98 ± 2%
same,percent growth inhibition of drug alone,[1]; 20 µM,37.8 ± 0.86%
same,percent growth inhibition,[3]; [8],29.3 ± 2.3%
CC[C@H]1OC(=O)[C@H](C)[C@@H](O[C@H]2C[C@@](C)(OC)[C@@H](O)[C@H](C)O2)[C@H](C)[C@@H](O[C@@H]2O[C@H](C)C[C@H](N(C)C)[C@H]2O)[C@](C)(O)C[C@@H](C)CN(C)[C@H](C)[C@@H](O)[C@]1(C)O [Azithromycin],percent growth inhibition of drug alone,[1]; 7 µM,5.21 ± 1.8%
same,percent growth inhibition of drug alone,[1]; 20 µM,21.1 ± 1%
same,percent growth inhibition of drug alone,[2]; 7 µM,55.2 ± 6.6%
same,percent growth inhibition of drug alone,[2]; 20 µM,74.4 ± 19%
same,percent growth inhibition,[3]; [6],40.9 ± 12%
same,percent growth inhibition,[3]; [7],98.78 ± 0.7%
same,percent growth inhibition,[4]; [10],44.5 ± 5.6%
same,percent growth inhibition,[4]; [11],99.666 ± 0.042%
same,percent growth inhibition,[4]; [12],64.2 ± 2.8%
CC(C)Nc1cccnc1N1CCN(C(=O)c2cc3cc(NS(C)(=O)=O)ccc3[nH]2)CC1 [Delavirdine],percent growth inhibition of drug alone,[1]; 7 µM,-0.164 ± 2.9%
same,percent growth inhibition of drug alone,[1]; 20 µM,-1.86 ± 1%
same,percent growth inhibition,[3]; [6],-6.39 ± 0.99%
CCn1cc(C(=O)O)c(=O)c2cc(F)c(N3CCN(C)CC3)cc21 [Pefloxacine],percent growth inhibition of drug alone,[1]; 7 µM,12.5 ± 1.1%
same,percent growth inhibition of drug alone,[1]; 20 µM,51.2 ± 3.2%
same,percent growth inhibition,[3]; [8],11.4 ± 19%
OC(CCN1CCCC1)(c1ccccc1)C1CCCCC1 (stereo unspecified) [Procyclidine hydrochloride],percent growth inhibition,[5]; [10],10.9 ± 16%
same,percent growth inhibition,[5]; [11],8.13 ± 9.2%
CC(C)(C)CC(C)(C)c1ccc(OCCOCC[N+](C)(C)Cc2ccccc2)cc1 [Benzethonium chloride],percent growth inhibition of drug alone,[1]; 7 µM,2.21 ± 0.87%
same,percent growth inhibition of drug alone,[1]; 20 µM,2.03 ± 2.5%
same,percent growth inhibition,[3]; [6],4.69 ± 10%
same,percent growth inhibition,[3]; [7],97.15 ± 0.41%
COc1nc(C)nc(Cl)c1NC1=NCCN1 [Moxonidine],percent growth inhibition of drug alone,[1]; 7 µM,-0.572 ± 3.2%
same,percent growth inhibition of drug alone,[1]; 20 µM,-0.25 ± 3.1%
same,percent growth inhibition,[3]; [7],-7.57 ± 6.4%
O=C1NCCN1c1ncc([N+](=O)[O-])s1 [Niridazole],percent growth inhibition of drug alone,[1]; 7 µM,9.23 ± 8.8%
same,percent growth inhibition of drug alone,[1]; 20 µM,74.9 ± 13%
same,percent growth inhibition,[3]; [8],38.6 ± 6.3%
same,percent growth inhibition,[3]; [9],95.7 ± 4.1%
CO[C@@H]1[C@@H](OC(N)=O)[C@@H](O)[C@H](Oc2ccc3c(O)c(NC(=O)c4ccc(O)c(CC=C(C)C)c4)c(=O)oc3c2C)OC1(C)C [Novobiocin sodium salt],percent growth inhibition of drug alone,[1]; 7 µM,0.874 ± 4.5%
same,percent growth inhibition of drug alone,[1]; 20 µM,5.13 ± 1.4%
same,percent growth inhibition,[3]; [6],34.1 ± 0.68%
same,percent growth inhibition,[3]; [7],98.55 ± 0.69%
CC[C@H]1OC(=O)[C@H](C)[C@@H](O[C@H]2C[C@@](C)(OC)[C@@H](O)[C@H](C)O2)[C@H](C)[C@@H](O[C@@H]2O[C@H](C)C[C@H](N(C)C)[C@H]2O)[C@](C)(OC)C[C@@H](C)C(=O)[C@H](C)[C@@H](O)[C@]1(C)O [Clarithromycin],percent growth inhibition of drug alone,[1]; 7 µM,0.744 ± 2.4%
same,percent growth inhibition of drug alone,[1]; 20 µM,3.19 ± 2.3%
same,percent growth inhibition,[3]; [7],3.22 ± 2.8%
CO[C@@]1(NC(=O)CSCC#N)C(=O)N2C(C(=O)O)=C(CSc3nnnn3C)CS[C@@H]21 [Cefmetazole sodium salt],percent growth inhibition of drug alone,[1]; 7 µM,2.72 ± 1.2%
same,percent growth inhibition of drug alone,[1]; 20 µM,32.6 ± 2.3%
same,percent growth inhibition,[3]; [8],3.52 ± 6.6%
COc1cccc2c1C(=O)c1c(O)c3c(c(O)c1C2=O)C[C@@](O)(C(C)=O)C[C@@H]3O[C@H]1C[C@H](N)[C@H](O)[C@H](C)O1 [Daunorubicin hydrochloride],percent growth inhibition of drug alone,[1]; 7 µM,5 ± 0.63%
same,percent growth inhibition of drug alone,[1]; 20 µM,5.26 ± 2.2%
same,percent growth inhibition,[3]; [6],-2.48 ± 6.2%
same,percent growth inhibition,[3]; [7],97.24 ± 0.46%
CC(=O)OCC(=O)[C@@]1(O)CC[C@H]2[C@@H]3CCC4=CC(=O)CC[C@]4(C)[C@@]3(F)[C@@H](O)C[C@@]21C [Fludrocortisone acetate],percent growth inhibition of drug alone,[1]; 7 µM,1.64 ± 0.4%
same,percent growth inhibition of drug alone,[1]; 20 µM,3.28 ± 1.7%
same,percent growth inhibition,[3]; [6],58.4 ± 10%
same,percent growth inhibition,[3]; [7],-6.61 ± 5%
CCCCOC(=O)c1ccc(N)cc1 [Butamben],percent growth inhibition of drug alone,[1]; 7 µM,-0.672 ± 3.4%
same,percent growth inhibition of drug alone,[1]; 20 µM,-0.688 ± 0.36%
same,percent growth inhibition,[3]; [7],3.33 ± 3%
C=C1c2c(Cl)ccc(O)c2C(=O)C2=C(O)[C@]3(O)C(=O)C(C(N)=O)=C(O)[C@@H](N(C)C)[C@@H]3[C@@H](O)[C@H]12.O=C(O)c1cc(S(=O)(=O)O)ccc1O [Meclocycline sulfosalicylate],percent growth inhibition of drug alone,[1]; 7 µM,2.09 ± 6.8%
same,percent growth inhibition of drug alone,[1]; 20 µM,7.24 ± 1.1%
same,percent growth inhibition,[3]; [7],10.3 ± 2.3%
CCN1CCC[C@H]1CNC(=O)c1c(O)c(Cl)cc(Cl)c1OC [Raclopride],percent growth inhibition of drug alone,[1]; 7 µM,-0.791 ± 2.4%
same,percent growth inhibition of drug alone,[1]; 20 µM,0.378 ± 5.2%
same,percent growth inhibition,[3]; [7],-4.39 ± 0.64%
CN(C)CCOC(c1ccc(Cl)cc1)c1ccccn1 (stereo unspecified) [Carbinoxamine maleate salt],percent growth inhibition of drug alone,[1]; 7 µM,-6.88 ± 0.94%
same,percent growth inhibition of drug alone,[1]; 20 µM,-3.08 ± 0.79%
same,percent growth inhibition,[3]; [7],-10.7 ± 4.1%
CC1CCc2c(N3CCC(O)CC3)c(F)cc3c(=O)c(C(=O)O)cn1c23 (stereo unspecified) [Nadifloxacin],percent growth inhibition of drug alone,[1]; 7 µM,6.2 ± 4.4%
same,percent growth inhibition of drug alone,[1]; 20 µM,36 ± 4.7%
same,percent growth inhibition,[3]; [6],82.4 ± 20%
same,percent growth inhibition,[3]; [7],98.1 ± 1.5%
CO[C@@]1(NC(=O)Cc2cccs2)C(=O)N2C(C(=O)O)=C(COC(N)=O)CS[C@@H]21 [Cefoxitin sodium salt],percent growth inhibition of drug alone,[1]; 7 µM,5.37 ± 2%
same,percent growth inhibition of drug alone,[1]; 20 µM,7.08 ± 6.2%
same,percent growth inhibition,[3]; [8],8.4 ± 13%
OC(c1cc(C(F)(F)F)nc2c(C(F)(F)F)cccc12)C1CCCCN1 (stereo unspecified) [Mefloquine hydrochloride],percent growth inhibition of drug alone,[1]; 7 µM,0.355 ± 6.6%
same,percent growth inhibition of drug alone,[1]; 20 µM,-2.15 ± 1.1%
same,percent growth inhibition,[3]; [6],1.61 ± 13%
COc1cnc(NS(=O)(=O)c2ccc(N)cc2)nc1 [Sulfameter],percent growth inhibition of drug alone,[1]; 7 µM,-1.55 ± 2.6%
same,percent growth inhibition of drug alone,[1]; 20 µM,-0.515 ± 1.5%
same,percent growth inhibition,[3]; [7],-5.03 ± 15%
CCC[C@@H]1C[C@@H](C(=O)N[C@@H]([C@H]2O[C@H](SC)[C@H](O)[C@@H](O)[C@H]2O)[C@H](C)Cl)N(C)C1 [Clindamycin hydrochloride],percent growth inhibition of drug alone,[1]; 7 µM,12 ± 1.4%
same,percent growth inhibition of drug alone,[1]; 20 µM,28.5 ± 0.74%
same,percent growth inhibition,[3]; [6],44.3 ± 4.1%
